# E coli growth-1: E. coli growth inhibition. Escherichia coli growth, OD600, 23 h; hits give low values. OD600 absorbance (test concentration not listed). 330,000 compounds, 0.21% hits;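 active = OD600 absorbance below the run mean of sample wells minus 3.6 SD, in any replicate, cut at about 0.56 in these data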
# AddAB inh: less growth of phage-infected E. coli with AddAB | 330,000 compounds, 0.29% hits | inhibition, % at 11.9 µM | AID 435030 | E. coli expressing H. pylori AddAB, absorbance growth; in the data active = inhibition above about 12%;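 note: 0% = vehicle wells of infected cells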
# Tat export inh: E. coli Tat transport inhibition; E. coli MC4100 TorA-mCherry Tat export, fluorescence; inhibition, % at 10 µM; 340,000 compounds, 0.036% hits; AID 488895;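 active = mean replicate inhibition at least 50% and at least half of replicates individually reaching 50%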;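 note: exported cargo escapes ClpAP degradation while cytoplasmic cargo is degraded and loses fluorescence; 0% = median of neutral control wells and 100% = median of NaSCN control wells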
# E coli growth-2: reduces bacterial viability in AddAB counter-screen; E. coli V3065 growth, OD600 absorbance, 18 h; 330,000 compounds, 0.27% hits; AID 449728; inhibition, % at 11.9 µM;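 active = inhibition above the campaign's mean inhibition across all tested compounds plus 3 SD, cut at about 9.9% in these data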;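 note: uninfected addAB+ strain grown without phage in ampicillin broth; 0% = DMSO wells and 100% = ciprofloxacin 0.95 µg/ml wells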
# phage Ecoli inh: E. coli growth loss with phage present; growth absorbance; inhibition, % at 11.9 µM; 360,000 compounds, 0.26% hits; in the data active = inhibition above about 11%
# AddAB confirm: growth loss of T4-infected E. coli expressing H. pylori AddAB, confirmed; shares compounds with AddAB inh; E. coli V3065 expressing H. pylori AddAB, T4 phage, OD; T4 phage with gene 2 nonsense mutations; inhibition, % at 11.9 µM; 880 compounds, 64% hits; AID 488942;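 active = mean inhibition above a set limit taken from the earlier primary screen, cut at about 13% in these data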;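 note: higher means less bacterial growth since AddAB block lets phage replicate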
# RecBCD counter: AddAB counter-screen: growth loss of RecBCD+ E. coli infected with mutant T4 phage | inhibition, % at 11.9 µM | E. coli V66 + mutant T4 phage, OD growth | shares compounds with AddAB inh | 880 compounds, 73% hits;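 active = mean inhibition above the mean of solvent-only control wells plus 3 SD, cut at about 4% in these data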;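 note: optical density read after an 18 h incubation at 37 °C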
# bact viab count: counter-screen for AddAB inhibitors: inhibitors of bacterial viability. shares compounds with AddAB inh. absorbance (AddAB counterscreen). 880 compounds, 35% hits. inhibition, % at 11.9 µM. AID 488956; in the data active = inhibition above about 25%
# Numbers without * were called inactive; nt = no result shown. Rows were chosen to be rich in hits. Some 0.5% of all compounds tested hit in one or more screens of this group.
SMILES,E coli growth-1,AddAB inh,Tat export inh,E coli growth-2,phage Ecoli inh,AddAB confirm,RecBCD counter,bact viab count
Oc1ccc(/C=N/N=C/c2ccc(O)c(O)c2)cc1O,nt,34*,4,-3,0,-1,0,-2
Fc1ccc(NC(=S)NC2CCN(Cc3ccccc3)CC2)cc1,0.67,2,-3,3,5,nt,nt,nt
Oc1c(Cl)cc(Cl)cc1CNc1ccccn1,0.62,nt,1,nt,1,nt,nt,nt
O=C(O)c1nnn(-c2cc(C(F)(F)F)cc(C(F)(F)F)c2)c1-c1ccccc1,0.71,19*,-5,2,1,-1,0,-2
CCCC(=O)Nc1ccc(C(=O)N/N=C/c2ccc([N+](=O)[O-])o2)cc1,nt,18*,-21,22*,10,100*,12*,28*
Cc1ccc(C=NN2CCN(Cc3ccc(C)cc3)CC2)cc1,0.7,nt,nt,nt,nt,nt,nt,nt
Cc1ccc(S(=O)(=O)CCC(=O)NNC(=O)CN(C)S(=O)(=O)c2ccc(C)cc2)cc1,0.66,0,3,-1,3,nt,nt,nt
Clc1cc2cccnc2c2ccccc12,0.68,3,4,2,2,nt,nt,nt
CCn1cc(C(=O)NCc2cccc(F)c2)c(=O)c2cc(F)c(N3CCN(C(=O)c4ccco4)CC3)cc21,0.41*,95*,6,70*,4,98*,1,62*
CC(=O)Nc1ccc2nc(NC(=O)c3ccc([N+](=O)[O-])o3)sc2c1,0.62,15*,-12,9,1,41*,5.7*,12
O=C(/C=C/c1ccccc1Cl)c1ccccc(=O)c1O,0.66,15*,-3,9,3,8,8.3*,5
Cc1cccc2cc(C#N)c(N3CCOCC3)nc12,0.67,3,-3,-1,2,nt,nt,nt
CC1CCCN(Cc2nc3c(c(=O)n(C)c(=O)n3C)n2Cc2c(F)cccc2Cl)C1 (stereo unspecified),0.78,99*,-11,16*,-1,-1,1,-2
CC1CN(C(C)CO)C(=O)c2cccc(NC(=O)CCC(F)(F)F)c2OC1CN(C)Cc1ccc(Cl)c(Cl)c1 (stereo unspecified),0.73,nt,nt,nt,nt,nt,nt,nt
Cc1ccc(NC(=O)CN2C(=O)SC(=Cc3cc(C)n(-c4cccc(C(=O)O)c4)c3C)C2=O)cc1,0.72,nt,nt,nt,nt,nt,nt,nt
CCCCC(=O)NN=Cc1ccc(N2CCOCC2)c([N+](=O)[O-])c1,0.68,nt,nt,nt,nt,nt,nt,nt
O=C(N/N=C\c1ccc(F)cc1)c1ccc(Cn2cc(Br)c([N+](=O)[O-])n2)o1,nt,36*,-1,33*,9,54*,5.8*,38*
CC(=O)c1ccc(NS(=O)(=O)c2ccc(N)cc2)cc1,0.68,4,-2,2,4,nt,nt,nt
CC1CN(C(C)CO)C(=O)c2cc(NC(=O)c3ccncc3)ccc2OC1CN(C)S(=O)(=O)c1ccc(F)cc1 (stereo unspecified),0.68,nt,nt,nt,nt,nt,nt,nt
NC1CCN(c2nc3c(cc2F)c(=O)c(C(=O)O)cn3-c2ccc(F)cc2F)C1 (stereo unspecified),0.07*,101*,72*,102*,101*,97*,100*,100*
O=C(NCCSc1c[nH]c2ccccc12)c1ccco1,0.71,81*,-9,27*,2,-1,2,1
Cc1ccc(-c2oc3ccccc3c(=O)c2O)cc1,0.72,13*,6,13*,4,14*,14*,10
S=C(NCCCc1ccccc1)Nc1ccc(Cl)cc1,0.58,12*,-1,8,9,11,12*,6
Cc1nc2ccc(Cc3ccc4nc(C)[nH]c4c3)cc2[nH]1,0.68,16*,2,9,8,8,5.8*,5
COc1ccc(C=NNC(=O)c2ccccc2Br)cc1COc1c(F)c(F)cc(F)c1F,0.67,nt,nt,nt,nt,nt,nt,nt
SMILES,E coli growth-1,AddAB inh,Tat export inh,E coli growth-2,phage Ecoli inh,AddAB confirm,RecBCD counter,bact viab count
CCCCC(CC)CN=C(N)NC(N)=NCCCCCCN=C(N)NC(N)=NCC(CC)CCCC (stereo unspecified),nt,98*,76*,101*,nt,104*,73*,98*
NC(=S)N/N=C/c1ncc(C(F)(F)F)cc1Cl,nt,23*,-4,18*,nt,18*,18*,18
CCNc1c([N+](=O)[O-])c(=O)oc2ccccc12,0.61,13*,4,8,5,29*,2,3
COc1ccc(NC(=O)COc2ccc(C)nc2[N+](=O)[O-])cc1S(N)(=O)=O,0.62,15*,-5,12*,7,46*,7.8*,29*
O=C(CSc1ccsc1[N+](=O)[O-])NCc1ccco1,0.68,30*,-8,21*,8,52*,5.0*,26*
Cc1cccc2cc(C#N)c(N3CCC(O)CC3)nc12,0.7,13*,-12,2,3,2,0,-1
C=CCCCCCCCCC(=O)N1CCN(c2cc3c(cc2F)c(=O)c(C(=O)O)cn3CC)CC1,0.3*,41*,8,35*,3,98*,4.0*,72*
O=C(NC(CO)Cc1ccc([N+](=O)[O-])cc1)C(Cl)Cl (stereo unspecified),0.061*,81*,12,83*,nt,88*,88*,88*
Cc1ccc(C(c2cc(Cl)c3cccnc3c2O)N2CCN(C)CC2)cc1 (stereo unspecified),nt,19*,-2,20*,nt,9,9.4*,2
CC(=O)OC1CC2C(C)(C)C(=O)C=C[C@]2(C)C2CC[C@@]3(C)C(c4ccoc4)OC(=O)C4O[C@]43[C@]12C (stereo partly specified),0.65,nt,nt,nt,nt,nt,nt,nt
Cc1nnc(NS(=O)(=O)c2ccc(F)cc2)s1,nt,nt,2,nt,1,nt,nt,nt
Cc1ccc(NC(=O)CSc2n[nH]c(C)c2[N+](=O)[O-])cc1,0.68,14*,-3,7,9,2,4.7*,2
O=C(NC(c1ccccc1)c1c(O)ccc2ccccc12)c1ccccc1Cl (stereo unspecified),0.72,3,6,0,4,nt,nt,nt
CCCc1cc(C(=O)Nc2cc(C)on2)no1,0.63,100*,3,96*,2,1,3,3
CCOC1OC(C(=O)N2CCN(Cc3ccccc3)CC2)=CC(C2CCCCC2)C1CCCO (stereo unspecified),0.67,nt,nt,nt,nt,nt,nt,nt
O=C1NC(=S)NC1=Cc1cccn1-c1ccc([N+](=O)[O-])cc1,0.72,nt,nt,nt,nt,nt,nt,nt
CCCCCCCCCCS(=O)(=O)NN=Cc1ccc([N+](=O)[O-])cc1,0.65,nt,nt,nt,nt,nt,nt,nt
CC(=O)Nc1ccc(C=NNC(=O)CNS(=O)(=O)c2ccc([N+](=O)[O-])cc2)cc1,0.68,nt,nt,nt,nt,nt,nt,nt
CCc1nnc(NS(=O)(=O)c2ccc(N3C(=O)c4ccccc4C3=O)cc2)s1,0.66,6,-20,3,3,nt,nt,nt
Clc1ccc(C=NN2CCN(Cc3ccccc3Cl)CC2)cc1,0.69,nt,nt,nt,nt,nt,nt,nt
CN(CC(=O)Nc1ccc(F)cc1)C(=O)CSc1nc2ncc(Cl)cc2[nH]1,0.7,0,-3,-2,3,nt,nt,nt
CCn1cc(C(=O)NCCc2ccc(Cl)cc2)c(=O)c2ccc(C)nc21,0.6,nt,-14,nt,1,nt,nt,nt

# High-throughput results deposited in PubChem BioAssay by several laboratories.
